This passage reports Potency and outcome results from PubChem BioAssay (Tox21).

Assay [1] can be described thus: Human pregnane X receptor (PXR) small molecule agonists, qHTS cell viability counter screen (AID 1346977). Note: nearly all actives have a fitted effect of over 50% in size. Note: potency is the fitted concentration of half-maximal effect. The method, boiled down: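 PXR-Luc HepG2, 2,000 cells/well, 5% charcoal-stripped FBS; 5hr settle; cpd 24hr, 37C/5% CO2; CellTiter-Fluor at 23hr, read 1hr later (fluorescence).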
The nature of assay [2]: Caspase-3/7 induction in HepG2 cells by small molecules, qHTS assay (AID 1346978). Note: nearly all actives have a fitted effect of over 15% in size. The essentials: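 Caspase-3/7 induction was measured by Caspase-Glo 3/7 luminescence (30 min, room temperature) after a 17 hr compound exposure of wild-type HepG2 cells seeded at 2,000 per well and pre-incubated 5 hr.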
A general note: In qHTS, concentration-response curves come from the screen itself.

The nature of assay [3]: Caspase-3/7 induction in CHO-K1 cells by small molecules, qHTS cell viability counter screen (AID 1346979). Note: nearly all actives have a fitted effect of over 35% in size. The essentials: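 Cells (CHO-K1, wild type) are plated at 1,500 per well and incubated 5hr. Test compounds in DMSO are then pinned in, followed by 16hr at 37C and 5% CO2. Viability is read by CellTiter-Fluor fluorescence after 1hr.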
Assay [4] is described as follows: Caspase-3/7 induction in CHO-K1 cells by small molecules, qHTS assay (AID 1346980). Note: nearly all actives have a fitted effect of over 15% in size. The method, boiled down: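 Luminescent Caspase-Glo 3/7 read (30min, room temperature) quantified apoptosis induction. Cells were wild-type CHO-K1, treated with compound for 17hr at 37 C and 5% CO2.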
Assay [5] can be described thus: Caspase-3/7 induction in HepG2 cells by small molecules, qHTS cell viability counter screen (AID 1346981). Note: nearly all actives have a fitted effect of over 30% in size. Note: potency is the fitted concentration of half-maximal effect. The method, boiled down: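 Wild-type HepG2 cells, 2,000/well, settled 5 hr at 37 C, 5% CO2 before compound addition. Viability read by CellTiter-Fluor fluorescence, reagent added after 16 hr compound exposure, then 1 hr at 37C, in the same wells as the caspase read.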

Assay [6] concerns the target Nuclear receptor subfamily 1 group I member 2 (Homo sapiens) (UniProt O75469). As to the kind of experiment: Human pregnane X receptor (PXR) small molecule agonists, qHTS assay (AID 1346982). Note: nearly all actives have a fitted effect of over 35% in size. Note: potency is the fitted concentration of half-maximal effect. The method, boiled down: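 PXR-Luc HepG2 reporter cells (CYP3A4-driven luciferase) in 5% charcoal-stripped FBS medium, plated 5 h before compound addition, then treated 24 h at 37C. Luciferase read by ONE-Glo luminescence after 30 min at room temperature.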

The target of assay [7] is Cytochrome P450 2D6 (Homo sapiens) (UniProt P10635). As to the kind of experiment: Cytochrome P450 Family 2 Subfamily D Member 6 (CYP2D6) small molecule antagonists: luciferase reporter qHTS assay (AID 1671196). Note: nearly all actives have a fitted effect of over 50% in size. Note: potency is the fitted concentration of half-maximal effect. The method, boiled down: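 Cell-free P450-Glo system: CYP2D6 with proluciferin substrate was pre-incubated with compound for 10 min, then reacted with NADPH regeneration for 1 h at room temperature. Luciferin product was detected after 20 min, and data were reported as relative luminescence units.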

Assay [8] deals with Cytochrome P450 1A2 (Homo sapiens) (UniProt P05177). As to the kind of experiment: Cytochrome P450 Family 1 Subfamily A Member 2 (CYP1A2) small molecule antagonists: luciferase reporter qHTS assay (AID 1671199). Note: nearly all actives have a fitted effect of over 50% in size. Note: potency is the fitted concentration of half-maximal effect. The essentials: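 P450-Glo CYP1A2 enzyme–proluciferin substrate mix with compound 10 min at room temperature, then NADPH regeneration 1 h at room temperature. Luciferin detection reagent added, luminescence read after 20 min; furafylline positive control.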

Assay [9] deals with Voltage-gated inwardly rectifying potassium channel KCNH2 (Homo sapiens) (UniProt Q12809). As to the kind of experiment: Human Ether-a-go-go-Related Gene (hERG) channel small molecule antagonists: fluorescence cell-based qHTS assay (AID 1671200).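 Note: hERG-expressing U2OS cells given a thallium stimulus after FluxOR II dye loading; series mostly up to about 77 µM; nearly all actives have a fitted effect of over 50% in size.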 The essentials: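 Channel function was assessed by thallium flux. Cells seeded the previous day and kept at 37 C took up FluxOR II dye over 1 h in the dark at room temperature, then sat another 10 min before stimulation.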
On the technique in general: hERG is a cardiac potassium channel; its block is linked to QT prolongation.

For assay [10], the target named is Cytochrome P450 3A4 (Homo sapiens) (UniProt P08684). As to the kind of experiment: Cytochrome P450 Family 3 Subfamily A Member 4 (CYP3A4) small molecule antagonists: luciferase reporter qHTS assay (AID 1671201). Note: nearly all actives have a fitted effect of over 50% in size. Note: potency is the fitted concentration of half-maximal effect. The essentials:
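Compounds in DMSO were pin-transferred onto CYP3A4 enzyme-substrate mix and held 10 min at room temperature. NADPH regenerating solution started the reaction for 1 h; luciferin detection reagent stopped it, and luminescence was read after 20 min.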
A general note: In a reporter assay the amount or activity of a reporter protein is the signal.

Assay [11] concerns the target Cytochrome P450 2C19 (Homo sapiens) (UniProt P33261). As to the kind of experiment: Cytochrome P450 Family 2 Subfamily C Member 19 (CYP2C19) small molecule antagonists: luciferase reporter qHTS assay (AID 1671197). Note: nearly all actives have a fitted effect of over 65% in size. Note: potency is the fitted concentration of half-maximal effect. The essentials:
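P450-Glo CYP2C19 screening system; proluciferin substrate; DMSO compound stocks; 10 min RT preincubation; NADPH regeneration, 1 h at 37C; luciferin detection reagent, 20 min RT; luminescence as RLU.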

For assay [12], the target named is Cytochrome P450 2C9 (Homo sapiens) (UniProt P11712). As to the kind of experiment: Cytochrome P450 Family 2 Subfamily C Member 9 (CYP2C9) small molecule antagonists: luciferase reporter qHTS assay (AID 1671198). Note: nearly all actives have a fitted effect of over 50% in size. Note: potency is the fitted concentration of half-maximal effect. The method, boiled down: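 Enzyme-substrate mix preincubated with compound 10 min at room temperature; reaction started with NADPH regeneration solution, 1 h 37C. Luminescent luciferin product read after 20 min detection reagent.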

Values without a mark were called inactive. Records with an inconclusive call do not appear. Calls of active or inactive are those of the source. Calls come from the whole dose curve; as a rule, active = well fitted curve in the direction sought with a large enough effect in the repeat runs; inconclusive = weak or mixed curves; inactive = no such curve, though single readings can be large; an effect the other way counts as inactive or inconclusive.

Chain of Cytochrome P450 2C19 (Homo sapiens) (P33261 whole entry, looked up): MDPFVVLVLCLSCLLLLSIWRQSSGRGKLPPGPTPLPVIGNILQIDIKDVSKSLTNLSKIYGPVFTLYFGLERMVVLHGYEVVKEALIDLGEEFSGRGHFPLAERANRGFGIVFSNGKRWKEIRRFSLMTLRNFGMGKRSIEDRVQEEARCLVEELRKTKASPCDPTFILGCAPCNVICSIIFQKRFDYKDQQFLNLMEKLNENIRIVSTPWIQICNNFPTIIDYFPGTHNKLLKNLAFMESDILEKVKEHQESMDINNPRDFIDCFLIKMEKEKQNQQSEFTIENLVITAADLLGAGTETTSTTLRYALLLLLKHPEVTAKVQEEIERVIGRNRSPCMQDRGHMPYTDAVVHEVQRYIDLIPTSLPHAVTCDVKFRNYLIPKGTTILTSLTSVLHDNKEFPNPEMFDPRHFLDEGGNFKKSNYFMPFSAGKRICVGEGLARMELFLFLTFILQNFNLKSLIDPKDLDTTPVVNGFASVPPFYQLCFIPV
Chain of Voltage-gated inwardly rectifying potassium channel KCNH2 (Homo sapiens) (Q12809 whole entry, looked up): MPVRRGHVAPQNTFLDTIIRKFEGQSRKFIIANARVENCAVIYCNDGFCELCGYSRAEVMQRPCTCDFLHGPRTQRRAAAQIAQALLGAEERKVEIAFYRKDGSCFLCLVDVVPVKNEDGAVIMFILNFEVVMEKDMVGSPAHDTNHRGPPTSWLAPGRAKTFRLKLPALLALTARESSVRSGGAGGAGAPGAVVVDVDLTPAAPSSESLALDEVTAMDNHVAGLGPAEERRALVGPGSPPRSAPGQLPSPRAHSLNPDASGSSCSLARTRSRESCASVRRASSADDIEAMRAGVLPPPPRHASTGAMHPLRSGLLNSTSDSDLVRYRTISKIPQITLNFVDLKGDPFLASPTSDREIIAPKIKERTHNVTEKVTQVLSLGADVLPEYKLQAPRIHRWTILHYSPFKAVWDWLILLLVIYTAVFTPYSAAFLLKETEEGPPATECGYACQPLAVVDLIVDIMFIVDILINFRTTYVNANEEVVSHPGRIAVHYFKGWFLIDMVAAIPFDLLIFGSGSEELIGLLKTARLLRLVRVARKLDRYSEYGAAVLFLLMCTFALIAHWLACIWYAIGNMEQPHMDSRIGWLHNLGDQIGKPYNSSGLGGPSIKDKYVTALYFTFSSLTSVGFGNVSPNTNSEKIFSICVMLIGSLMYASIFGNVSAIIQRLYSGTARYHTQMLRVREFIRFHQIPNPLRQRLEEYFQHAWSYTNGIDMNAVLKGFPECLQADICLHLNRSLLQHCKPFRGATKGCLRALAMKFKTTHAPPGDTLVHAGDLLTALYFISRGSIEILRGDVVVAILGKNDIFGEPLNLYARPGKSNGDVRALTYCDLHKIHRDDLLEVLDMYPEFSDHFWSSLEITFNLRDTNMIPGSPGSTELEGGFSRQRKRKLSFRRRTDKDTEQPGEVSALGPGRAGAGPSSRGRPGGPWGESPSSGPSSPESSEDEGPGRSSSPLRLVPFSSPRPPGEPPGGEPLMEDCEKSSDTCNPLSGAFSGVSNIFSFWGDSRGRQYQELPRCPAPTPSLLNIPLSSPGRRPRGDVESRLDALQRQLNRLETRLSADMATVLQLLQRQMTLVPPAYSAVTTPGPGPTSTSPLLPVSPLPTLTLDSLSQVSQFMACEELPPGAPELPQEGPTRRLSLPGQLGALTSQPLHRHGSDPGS
Chain of Nuclear receptor subfamily 1 group I member 2 (Homo sapiens) (O75469 whole entry, looked up): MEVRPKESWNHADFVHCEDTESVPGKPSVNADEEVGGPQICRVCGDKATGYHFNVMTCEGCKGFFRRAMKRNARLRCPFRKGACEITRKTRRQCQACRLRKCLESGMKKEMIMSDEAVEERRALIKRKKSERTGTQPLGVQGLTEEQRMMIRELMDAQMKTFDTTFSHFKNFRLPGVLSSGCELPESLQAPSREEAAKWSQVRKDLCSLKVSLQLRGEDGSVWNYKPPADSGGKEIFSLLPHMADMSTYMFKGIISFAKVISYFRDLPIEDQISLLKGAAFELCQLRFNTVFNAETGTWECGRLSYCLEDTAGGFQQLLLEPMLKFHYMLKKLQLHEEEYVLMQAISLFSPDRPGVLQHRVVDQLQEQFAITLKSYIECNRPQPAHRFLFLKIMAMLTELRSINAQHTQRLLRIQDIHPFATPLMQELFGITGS
Chain of Cytochrome P450 2D6 (Homo sapiens) (P10635 whole entry, looked up): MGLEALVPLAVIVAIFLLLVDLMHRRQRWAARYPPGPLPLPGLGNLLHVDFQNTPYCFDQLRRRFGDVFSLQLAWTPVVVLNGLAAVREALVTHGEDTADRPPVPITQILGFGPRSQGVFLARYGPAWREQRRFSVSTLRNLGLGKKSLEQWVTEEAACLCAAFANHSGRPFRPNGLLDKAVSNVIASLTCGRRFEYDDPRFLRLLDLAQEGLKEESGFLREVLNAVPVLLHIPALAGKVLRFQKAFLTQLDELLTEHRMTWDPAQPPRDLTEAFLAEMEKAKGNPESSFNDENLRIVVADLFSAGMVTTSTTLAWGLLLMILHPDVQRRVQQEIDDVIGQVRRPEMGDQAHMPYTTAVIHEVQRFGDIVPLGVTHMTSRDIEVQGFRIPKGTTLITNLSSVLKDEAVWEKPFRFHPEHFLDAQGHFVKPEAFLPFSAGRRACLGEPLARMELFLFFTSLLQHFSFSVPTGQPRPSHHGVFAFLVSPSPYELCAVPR
Chain of Cytochrome P450 2C9 (Homo sapiens) (P11712 whole entry, looked up): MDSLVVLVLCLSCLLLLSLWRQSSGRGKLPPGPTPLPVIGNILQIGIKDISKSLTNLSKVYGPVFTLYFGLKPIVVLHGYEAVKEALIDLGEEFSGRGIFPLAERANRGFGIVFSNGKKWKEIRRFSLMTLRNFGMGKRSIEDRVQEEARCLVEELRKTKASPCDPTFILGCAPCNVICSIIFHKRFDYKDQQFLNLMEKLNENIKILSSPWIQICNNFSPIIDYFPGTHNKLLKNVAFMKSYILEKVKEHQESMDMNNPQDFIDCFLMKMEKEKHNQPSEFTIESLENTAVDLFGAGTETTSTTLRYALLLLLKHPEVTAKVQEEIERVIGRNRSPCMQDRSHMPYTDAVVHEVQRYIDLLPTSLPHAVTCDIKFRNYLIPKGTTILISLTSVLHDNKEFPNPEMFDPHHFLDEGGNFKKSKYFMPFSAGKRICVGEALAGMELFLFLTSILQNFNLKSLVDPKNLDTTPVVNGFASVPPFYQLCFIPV
Chain of Cytochrome P450 3A4 (Homo sapiens) (P08684 whole entry, looked up): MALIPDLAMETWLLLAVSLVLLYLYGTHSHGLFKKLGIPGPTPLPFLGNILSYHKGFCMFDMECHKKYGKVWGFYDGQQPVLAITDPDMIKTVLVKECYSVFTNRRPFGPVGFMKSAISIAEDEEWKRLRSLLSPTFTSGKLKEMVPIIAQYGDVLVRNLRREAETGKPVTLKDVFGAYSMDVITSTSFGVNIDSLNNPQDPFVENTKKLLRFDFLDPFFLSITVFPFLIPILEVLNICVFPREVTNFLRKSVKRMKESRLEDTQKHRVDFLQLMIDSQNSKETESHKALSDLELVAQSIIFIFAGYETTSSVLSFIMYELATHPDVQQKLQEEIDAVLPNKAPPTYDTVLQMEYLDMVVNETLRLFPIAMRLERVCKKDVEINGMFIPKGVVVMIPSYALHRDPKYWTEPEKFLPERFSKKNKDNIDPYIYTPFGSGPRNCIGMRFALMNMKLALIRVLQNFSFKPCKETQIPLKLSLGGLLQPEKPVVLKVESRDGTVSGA
Chain of Cytochrome P450 1A2 (Homo sapiens) (P05177 whole entry, looked up): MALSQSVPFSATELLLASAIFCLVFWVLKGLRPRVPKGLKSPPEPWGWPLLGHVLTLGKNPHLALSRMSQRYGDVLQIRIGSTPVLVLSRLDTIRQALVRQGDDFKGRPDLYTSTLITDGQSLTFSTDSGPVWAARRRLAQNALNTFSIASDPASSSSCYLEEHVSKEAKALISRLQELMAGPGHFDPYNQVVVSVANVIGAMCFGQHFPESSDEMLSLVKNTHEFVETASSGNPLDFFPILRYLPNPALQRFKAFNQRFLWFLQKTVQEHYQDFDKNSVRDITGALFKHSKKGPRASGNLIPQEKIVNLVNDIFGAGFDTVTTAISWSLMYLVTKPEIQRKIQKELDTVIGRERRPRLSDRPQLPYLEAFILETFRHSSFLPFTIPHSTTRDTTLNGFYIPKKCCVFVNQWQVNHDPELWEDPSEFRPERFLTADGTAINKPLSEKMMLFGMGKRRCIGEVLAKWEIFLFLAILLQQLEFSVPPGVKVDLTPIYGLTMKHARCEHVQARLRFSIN

Turning to `c1ccc(CNc2ncnc3c2ncn3C2CCCCO2)cc1` (stereo not given), the Potency result in assay [1], in [2], in assay [3], in assay [5], in assay [7] and in assay [9] was “inactive” throughout. Besides, the Potency entry in assay [10] is “inactive”. Besides, the outcome in assay [4] was inactive. The Potency in assay [6] was 21.7 µM (active); in [8], 28.3 µM (active).
As for `CC1=C2[C@@H]([C@H](C)CC[C@H]2/C=C(\C)C(=O)O)[C@H](O)C1`, the Potency entry in [1], in assay [2], in assay [3], in assay [5], in [6] and in assay [11] was “inactive” throughout. In addition, the Potency result in assay [12], in assay [8], in assay [9] and in assay [10] was “inactive” each time. Further, the outcome in [4] was inactive.
Consider `CN=C(N)NC(=O)Nc1c(C)cccc1C`, for which the Potency entry in assay [1], in assay [2], in [3], in assay [5], in assay [6] and in assay [7] was “inactive” each time. For the same compound, the Potency entry in assay [12], in assay [8], in assay [9] and in [10] was “inactive” in each case. Further, the result in assay [4] was inactive.
For the compound `O=C(/C=C/c1ccc([N+](=O)[O-])cc1)c1ccccc1`, the Potency was 61.3 µM (active) in assay [1]; 24.4 µM (active) in assay [6]; 1.59 µM (active) in [11]; 11.3 µM (active) in assay [12]; 5.04 µM (active) in assay [8]. Also, the call in [4] was inactive. In addition, the Potency entry in assay [9] and in assay [10] was “inactive” in each case.
With `Nc1cccc2c(N)cccc12`, the Potency is 5.45 µM (active) in assay [1]; 61.1 µM (active) in [5]; 17.2 µM (active) in assay [6]; 2.38 µM (active) in assay [7]; 7.96 µM (active) in assay [11]; 9.2 µM (active) in assay [12]. Further, in assay [8], the Potency was 3.72 µM (active). The compound was called inactive in assay [4]. In [9], the Potency entry is “inactive”.
In the case of `COC(=O)Nc1nc2ccc(C(=O)C3CC3)cc2[nH]1`, the Potency result in assay [1], in assay [2], in assay [5], in assay [7], in assay [11] and in [9] was “inactive” each time. Moreover, the compound was called inactive in assay [4]. For the same compound, the Potency was 8.41 µM (active) in [6] and 10.2 µM (active) in assay [8].
For the compound `COc1cc(OC)c2ccc(=O)oc2c1`, the Potency entry in assay [1], in assay [2], in assay [5], in assay [6] and in assay [9] was “inactive” throughout. Moreover, the outcome in [4] was inactive. Further, the Potency was 7.96 µM (active) in [8] and 39.9 µM (active) in assay [10].
For the compound `CC(=O)OCC(=O)[C@@]1(OC(C)=O)[C@@H](C)C[C@H]2[C@@H]3C[C@H](F)C4=CC(=O)C=C[C@]4(C)[C@@]3(F)[C@@H](O)C[C@@]21C`, the Potency result in assay [1], in assay [2], in [5], in assay [7], in assay [11] and in assay [8] was “inactive” throughout. For the same compound, the Potency entry in assay [9] and in assay [10] was “inactive” in each case. Besides, the outcome in [4] was inactive.
Consider `CC12CC3CC(C)(C1)CC(N)(C3)C2`, for which the Potency result in assay [2], in [3], in assay [5], in [6], in assay [11] and in assay [8] was “inactive” each time. Besides, the Potency result in assay [9] and in [10] was “inactive” in each case. Besides, in assay [4], the compound was classed as inactive.
For the compound `CCCCCCCCCCCCCCCCCC(=O)OCC(CC)CCCC` (stereo not given), the Potency result in assay [1], in assay [2], in assay [3], in assay [5], in assay [6] and in [7] was “inactive” each time. Also, the Potency result in assay [11], in assay [12], in assay [9] and in [10] was “inactive” in each case. Further, the result in assay [4] was inactive.
